{
  "source": "PubChem BioAssay",
  "key": {"[1]": {"experiment": "compounds altering HSF1 focus formation in cells – imaging, Selleck Cancer Library (AID 1347162; in the data active = plate-normalised HSF1 focus index below about 0.46)", "conditions": "human cells, HSF1 nuclear foci imaging, at 10 µM; SSMD: measured here: HSF1 foci SSMD mean; cell count: measured here: cell number; plate-normalised HSF1 focus index: stronger effect = lower value"}, "[2]": {"tested_on": "Neuropilin-2 / VEGF-C interaction (human)", "experiment": "small molecules blocking Neuropilin-2/VEGF-C interaction – biochemical, microplate binding format, z-score (AID 743281; call rule not given here)", "conditions": "microplate NRP2/VEGF-C binding assay; stronger effect = lower value"}, "[3]": {"experiment": "chitosan synthesis blockers in C. neoformans – flow cytometry, Cibacron Brilliant Red staining (AID 1347148; call rule not given here;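 also: compound exposure lasted three days at 37 degrees C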)", "conditions": "Cryptococcus neoformans chitosan, stronger effect = lower value; at 10 µM unless noted"}, "[4]": {"experiment": "growth inhibition, single agents and combos, LFS_MB_1R, cell-based, cisplatin or BGB combos, synergistic combos for chromothripsis tumors (AID 1671452);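 also: cells exposed for 96 hours before readout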", "conditions": "LFS_MB_1R medulloblastoma cells, stronger effect = higher value"}, "[5]": {"experiment": "growth inhibition, single agents and combos, CRL2098, cell-based, BGB or cisplatin IC20 combos, synergistic combos for chromothripsis tumors (AID 1671454);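 also: cells exposed for 96 h before readout; 0% = vehicle DMSO and 100% = killing by high DMSO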", "conditions": "CRL2098 osteosarcoma cells, drug combinations, stronger effect = higher value"}, "[6]": {"experiment": "growth inhibition, single agents and combos, HD-MB03, cell-based, BGB or cisplatin IC20 combos, synergistic combos for chromothripsis tumors (AID 1671455; in the data active = inhibition above about 83%;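 also: 0% = vehicle DMSO and 100% = high DMSO as cytotoxic control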)", "conditions": "HD-MB03 medulloblastoma cells, stronger effect = higher value"}, "[7]": {"experiment": "growth inhibition, single agents and combos, UWB1.289, cell-based, BGB or cisplatin combos, synergistic combos for chromothripsis tumors (AID 1671456);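 also: cells exposed to compound for four days; 0% = vehicle DMSO and 100% = killing by high DMSO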", "conditions": "UWB1.289 ovarian carcinoma cells, stronger effect = higher value"}, "[8]": {"experiment": "growth inhibition, single agents and combos, LFS_MB_2R, cell-based, cisplatin combos, synergistic combos for chromothripsis tumors (AID 1671457);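 also: cells exposed to compound for four days before readout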", "conditions": "LFS_MB_2R medulloblastoma cells, stronger effect = higher value"}, "[9]": {"experiment": "growth inhibition, MDA-MB-436, cell-based, BGB or cisplatin combos, synergistic combos for chromothripsis tumors (AID 1671458; call rule not given here;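 also: cells exposed for 96 hours; 0% = vehicle DMSO and 100% = killing by high DMSO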)", "conditions": "MDA-MB-436 breast carcinoma growth inhibition, drug combinations, stronger effect = higher value"}, "[10]": {"experiment": "UWB1.289_BRCA1 ovarian cancer growth, cell-based, BGB or cisplatin combinations (AID 1671459)", "conditions": "UWB1.289 BRCA1 ovarian carcinoma, drug combinations, stronger effect = higher value"}, "[11]": {"experiment": "drug combination toxicity in non-malignant astrocytes – cell-based, BGB or cisplatin IC20 combos, cytotoxicity control for chromothriptic childhood tumor combination screen (AID 1671460);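 also: cells exposed to compounds for 96 hours before viability readout; 0% = vehicle and 100% = killing control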", "conditions": "Human astrocytes, viability inhibition, drug combinations, at 0.5 µM, stronger effect = higher value"}, "[12]": {"experiment": "BT084 cell growth, single and combined drugs, ICGC_MB145, cisplatin and BGB IC40 combos (AID 1671461);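 also: cells exposed to drugs for 96 hours; 0% = vehicle DMSO and 100% = high DMSO full killing control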", "conditions": "BT084 medulloblastoma cells, drug combinations, stronger effect = higher value"}, "[13]": {"experiment": "RCMB18 cell growth, single agent and combined, cisplatin and BGB IC40 combos (AID 1671462);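 also: cells exposed to compound for four days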", "conditions": "RCMB18 medulloblastoma cells, stronger effect = higher value"}, "[14]": {"experiment": "CRL1545 cell growth, single agent and combined, cisplatin and BGB IC20 combos (AID 1671464);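 also: cells exposed to compound for 96 hours before readout; 0% = vehicle DMSO and 100% = high DMSO killing control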", "conditions": "CRL1545 osteosarcoma cells, stronger effect = higher value"}, "[15]": {"conditions": "measured here: combination with cisplatin, at 0.5 µM"}, "[16]": {"conditions": "measured here: combination with cisplatin, at 5 µM"}},
  "note": "“And” between values parts separate entries of the source, which are not always exact repeats. Equal entries are not always repeated. The source made the active and inactive calls. Rule as the data show it, unless noted: active = inhibition above about 80%; inactive = the rest.",
  "data": [
    {"smiles": "Cc1ccc(-n2nc(C(C)(C)C)cc2NC(=O)Nc2ccc(OCCN3CCOCC3)c3ccccc23)cc1", "values": [
      {"measurement": "SSMD", "setting": "[1]", "result": 3.54},
      {"measurement": "cell count", "setting": "[1]", "result": 7570},
      {"measurement": "plate-normalised HSF1 focus index", "setting": "[1]", "result": "1.13 (inactive)"}
    ]},
    {"smiles": "COC(=O)C1=C(C)NC(C)=C(C(=O)OC)C1c1ccccc1[N+](=O)[O-]", "values": [
      {"measurement": "z-score", "setting": "[2]", "result": "-0.452 (inactive)"},
      {"measurement": "fold fluorescence", "setting": "[3]", "result": "3.72 [at 144.4 µM] (inactive)"}
    ]},
    {"smiles": "N=c1nc(N2CCCCC2)cc(N)n1O", "values": [
      {"measurement": "fold fluorescence", "setting": "[3]", "result": "4.24 [at 238.9 µM] (inactive)"}
    ]},
    {"smiles": "CC(C)(C)NCC(O)c1ccc(O)c(CO)c1", "note": "(stereo unspecified)", "values": [
      {"measurement": "z-score", "setting": "[2]", "result": "-0.605 (inactive)"}
    ]},
    {"smiles": "CCCC(CCC)C(=O)O", "values": [
      {"measurement": "inhibition", "setting": "[4]; at 0.5 µM", "result": "-27.6% (inactive) and -16.5% (inactive)"},
      {"measurement": "inhibition", "setting": "[4]; measured here: combination with BGB IC40, at 0.05 µM", "result": "-35.5% and -12.1%"},
      {"measurement": "inhibition", "setting": "[4]; [15]", "result": "-35% and -39.3%"},
      {"measurement": "inhibition", "setting": "[4]; [16]", "result": "2.7% and -48.1%"},
      {"measurement": "inhibition", "setting": "[5]; at 0.5 µM", "result": "-45.4% (inactive) and -15.9% (inactive)"},
      {"measurement": "inhibition", "setting": "[5]; measured here: combination with BGB at IC20, at 0.5 µM", "result": "-45.9% and -23.5%"},
      {"measurement": "inhibition", "setting": "[5]; measured here: combination with cisplatin at IC20, at 0.5 µM", "result": "-34.5% and 0.202%"},
      {"measurement": "inhibition", "setting": "[6]; at 0.5 µM", "result": "-15.1% (inactive) and -0.6% (inactive)"},
      {"measurement": "inhibition", "setting": "[6]; measured here: combo with BGB at IC20, at 0.5 µM", "result": "-17% and -10.3%"},
      {"measurement": "inhibition", "setting": "[6]; measured here: combo with cisplatin at IC20, at 0.5 µM", "result": "-14.1% and 6.37%"},
      {"measurement": "inhibition", "setting": "[7]; at 0.5 µM", "result": "-4.81% (inactive) and 13.2% (inactive)"},
      {"measurement": "inhibition", "setting": "[7]; measured here: inhibition with BGB combination, at 0.05 µM", "result": "-26.3% and 5.38%"},
      {"measurement": "inhibition", "setting": "[7]; measured here: inhibition with cisplatin combination, at 0.05 µM", "result": "-23.4% and 27.8%"},
      {"measurement": "inhibition", "setting": "[8]; at 0.5 µM", "result": "-16.9% (inactive) and 1.18% (inactive)"},
      {"measurement": "inhibition", "setting": "[8]; [15]", "result": "-15.6% and 6.48%"},
      {"measurement": "inhibition", "setting": "[8]; [16]", "result": "-69.4% and 11.4%"},
      {"measurement": "inhibition", "setting": "[9]; at 0.5 µM", "result": "-30.4% (inactive) and 1.93% (inactive)"},
      {"measurement": "inhibition", "setting": "[9]; measured here: BGB combination, at 0.5 µM", "result": "-29.6% and 4.62%"},
      {"measurement": "inhibition", "setting": "[9]; measured here: BGB combination, at 5 µM", "result": "-20.8% and 1.95%"},
      {"measurement": "inhibition", "setting": "[9]; measured here: cisplatin combination, at 0.5 µM", "result": "-40.6% and 3.21%"},
      {"measurement": "inhibition", "setting": "[9]; measured here: cisplatin combination, at 5 µM", "result": "-25.9% and 1.52%"},
      {"measurement": "inhibition", "setting": "[10]; BGB combination, concentration series, at 5 µM", "result": "-15.2% and 3.45%"},
      {"measurement": "inhibition", "setting": "[10]; at 0.5 µM", "result": "-19% (inactive) and 7.15% (inactive)"},
      {"measurement": "inhibition", "setting": "[10]; cisplatin combination, concentration series, at 5 µM", "result": "0.227% and -13.4%"},
      {"measurement": "inhibition", "setting": "[11]", "result": "-9% (inactive) and 2.09% (inactive)"},
      {"measurement": "inhibition", "setting": "[11]; measured here: combo with BGB IC20", "result": "-11% and 1.03%"},
      {"measurement": "inhibition", "setting": "[11]; measured here: combo with cisplatin IC20", "result": "0.797% and 9.29%"},
      {"measurement": "inhibition", "setting": "[12]; at 0.5 µM", "result": "-33.9% (inactive) and -3.36% (inactive)"},
      {"measurement": "inhibition", "setting": "[12]; cisplatin combination, at 0.5 µM", "result": "-10.5% and -11.6%"},
      {"measurement": "inhibition", "setting": "[12]; cisplatin combination, at 5 µM", "result": "-5.4% and -1.37%"},
      {"measurement": "inhibition", "setting": "[12]; measured here: BGB IC40 combination 0.05 uM, at 0.05 µM", "result": "-20.5% and -59.5%"},
      {"measurement": "inhibition", "setting": "[12]; single agent, at 5 µM", "result": "-18.9% and -8.84%"},
      {"measurement": "inhibition", "setting": "[13]; at 0.5 µM", "result": "-2.59% (inactive) and -3.82% (inactive)"},
      {"measurement": "inhibition", "setting": "[13]; cisplatin combo, at 5 µM", "result": "-12% and -15.7%"},
      {"measurement": "inhibition", "setting": "[13]; measured here: BGB IC40 combination, at 0.05 µM", "result": "-2.36% and -1.73%"},
      {"measurement": "inhibition", "setting": "[13]; [15]", "result": "10.5% and -4.92%"},
      {"measurement": "inhibition", "setting": "[13]; single agent, at 5 µM", "result": "-25.2% and -0.151%"},
      {"measurement": "inhibition", "setting": "[14]; at 0.5 µM", "result": "-19.7% (inactive) and -18.9% (inactive)"},
      {"measurement": "inhibition", "setting": "[14]; measured here: with BGB IC20 combination, at 0.5 µM", "result": "-18.4% and -23.1%"},
      {"measurement": "inhibition", "setting": "[14]; measured here: with cisplatin IC20 combination, at 0.5 µM", "result": "-23.1% and -18.8%"},
      {"measurement": "inhibition", "setting": "[14]; single agent, at 0.05 µM", "result": "-52.6% and 9%"},
      {"measurement": "inhibition", "setting": "[14]; single agent, at 5 µM", "result": "8.56% and -31.8%"}
    ]},
    {"smiles": "CN1[C@@H]2CC(OC(=O)[C@H](CO)c3ccccc3)C[C@H]1[C@@H]1O[C@@H]12", "note": "(stereo partly specified)", "values": [
      {"measurement": "z-score", "setting": "[2]", "result": "-0.461 (inactive)"}
    ]},
    {"smiles": "C[N+]1(C)CCC(OC(=O)C(O)(c2ccccc2)C2CCCC2)C1", "note": "(stereo unspecified)", "values": [
      {"measurement": "z-score", "setting": "[2]", "result": "-0.121 (inactive)"}
    ]},
    {"smiles": "Clc1ccccc1CN1CCc2sccc2C1", "values": [
      {"measurement": "z-score", "setting": "[2]", "result": "0.918 (inactive)"}
    ]},
    {"smiles": "CC(C)n1c(/C=C/[C@@H](O)C[C@@H](O)CC(=O)O)c(-c2ccc(F)cc2)c2ccccc21", "values": [
      {"measurement": "SSMD", "setting": "[1]", "result": 2.42},
      {"measurement": "cell count", "setting": "[1]", "result": 6600},
      {"measurement": "plate-normalised HSF1 focus index", "setting": "[1]", "result": "1.13 (inactive)"}
    ]},
    {"smiles": "O=S(=O)(c1cccc2cnccc12)N1CCCNCC1", "values": [
      {"measurement": "fold fluorescence", "setting": "[3]", "result": "2.56 [at 137.3 µM] (active)"}
    ]}
  ]
}
